Source: PubChem BioAssay (National Center for Advancing Translational Sciences (NCATS))
This is a sample that favours compounds with a hit; in the whole collection about 7.7% have one here.
RE007 growth inh – less growth of the S. pombe RE007 Vpr strain; S. pombe RE007 Vpr strain, BacTiter-Glo ATP luminescence, 24 h; Potency, µM (series often up to 92.2 µM), hits mostly inhibitors; hit rate 0.21% among 360,000; active = well fitted falling curve with a large enough effect; inconclusive = small, poorly fitted or top-dose-only effect; inactive = no such curve, though single readings can be large or run the other way; also: nearly all actives have a fitted effect of over 50% in size
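Fission yeast strain RE007, carrying one chromosomally integrated HIV-1 vpr copy, was seeded at OD 0.01 in PMG+AL medium with 23 nL pinned compound. After 24 h at 30 °C and 99% humidity, viability was read by BacTiter-Glo luminescence.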
Tb PYK inh – blocks Trypanosoma brucei pyruvate kinase; TbPYK enzyme, Kinase-Glo Plus ATP luminescence, 45 min; hit rate 0.12% among 410,000; Potency, µM (highest dose often 76.8 µM), usual class: inhibitors; Q57TT1; also: nearly all actives have a fitted effect of over 50% in size
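In this concentration-response screen, enzyme-free wells defined baseline while DMSO plates tracked drift. Each reaction combined TbPYK, substrate, compound and 130 uM ADP for 45 min at room temperature. Kinase-Glo Plus luminescence gave the signal.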
Giardia FBPA inh – blocks Giardia fructose-bisphosphate aldolase activity. A8B2U2. Potency, µM (titrated, usually from 59.6 µM), usual class: inhibitors. hit rate 0.71% among 290,000. AID 2451. purified Giardia FBPA; also: nearly all actives have a fitted effect of over 55% in size
Target sequence (A8B2U2 whole entry, looked up): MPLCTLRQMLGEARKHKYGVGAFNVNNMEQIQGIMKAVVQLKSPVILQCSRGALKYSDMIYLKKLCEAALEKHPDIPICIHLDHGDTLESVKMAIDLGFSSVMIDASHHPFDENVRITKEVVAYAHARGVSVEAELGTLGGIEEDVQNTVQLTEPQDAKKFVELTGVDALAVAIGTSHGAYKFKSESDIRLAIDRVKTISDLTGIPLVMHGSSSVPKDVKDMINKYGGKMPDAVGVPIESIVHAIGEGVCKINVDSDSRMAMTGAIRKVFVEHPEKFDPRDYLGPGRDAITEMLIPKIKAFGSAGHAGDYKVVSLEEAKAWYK
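Giardia FBPA (40 nM reagent) was preincubated 10 min at RT with compound (up to 57.5 uM final), then substrate plus GAPDH/TPI/NAD/arsenate coupling system with diaphorase/resazurin was added; resorufin fluorescence (525/598 nm) was read after 20 min.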
FMDV inh – foot and mouth disease virus antiviral activity. FMDV antiviral cell-based qHTS. Potency, µM (doses to about 57.9 µM), hits mostly inhibitors. hit rate 1.2% among 410,000. AID 1159524; calls by dose curve; tested in HEK293T cells; also: read-out not given here; nearly all actives have a fitted effect of over 45% in size
HCMV inh – inhibitors of human cytomegalovirus; HFF cells, HCMV-luciferase reporter, 72 h; hits give low values; activity change, negative = inhibition, % at 57.5 µM; hit rate 4.5% among 410,000; AID 1259415; in the data active = activity change below about -60%; inconclusive = no clear call, values can overlap the other calls; inactive = above about -39%
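Luciferase read-out from HCMV-luciferase-infected HFFs (MOI 1 PFU/cell) 72 h post infection at 37C; compounds added after 16 h cell attachment; activity normalized between buffer-only basal and Salinomycin (10uM) inhibitor controls.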
Sm TGR inh – blocks Schistosoma mansoni thioredoxin glutathione reductase. Potency, µM (titrated, usually from 114 µM), actives largely listed as inhibitors. Q962Y6. purified TGR, DTNB reduction, TNB absorbance 405 nm. hit rate 3% among 360,000. AID 485364; also: nearly all actives have a fitted effect of over 60% in size
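TGR 20 nM + NADPH 100 uM (dispensed conc.), cpd preinc 15 min RT; start with NADPH (500 uM addition) then DTNB (15 mM addition). Kinetic TNB absorbance, 405 nm filter. Four-parameter Hill fit across titration.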
A number is an active result; [ ] = dose if it differs, or a comment. Unless noted, calls follow the shape of the dose curve; as a rule, active = well fitted curve in the direction sought with a large enough effect; inconclusive = small, poorly fitted or top-dose-only effect, or another doubt; inactive = no such curve, though single readings can be large; an effect the other way counts as inactive or inconclusive.

`O=[N+]([O-])c1ccc(SCc2ccncc2)nc1` gave RE007 growth inh inactive, Tb PYK inh inactive, Giardia FBPA inh inactive, FMDV inh inactive, HCMV inh -84 and Sm TGR inh inactive.
For C=CCNc1oc(-c2ccco2)nc1S(=O)(=O)c1ccccc1 the results were RE007 growth inh inactive, Tb PYK inh inactive, Giardia FBPA inh inactive, FMDV inh inactive, HCMV inh inactive and Sm TGR inh 13µM.
Screening NCCNc1ccc([N+](=O)[O-])c(Sc2nc3ccccc3[nH]2)c1 returned RE007 growth inh inactive, Tb PYK inh inactive, Giardia FBPA inh inactive, FMDV inh inactive, HCMV inh inactive and Sm TGR inh inactive.
Screening CC(C)c1ccc(/C=C2\SC(=O)N(CC(=O)NC3C=CS(=O)(=O)C3)C2=O)cc1 (centres undefined) returned RE007 growth inh inactive, Tb PYK inh inactive, Giardia FBPA inh inactive, FMDV inh inactive, HCMV inh -77 and Sm TGR inh inactive.
For C#CCOCCOCCOCCNc1nc(N2CCN(C(=O)CCCCCCCCCCNC(=O)[C@H](CCCCN)n3cc(CCO)nn3)CC2)nc(N2CCN(C(=O)CCCCCCCCCCNC(=O)[C@@H]([C@H](C)O)n3cc(C)nn3)CC2)n1 the results were RE007 growth inh inactive, Tb PYK inh inactive, FMDV inh inactive and Sm TGR inh 17.8µM.
Cc1ccc(S(=O)(=O)n2nc(OC(=O)c3c(-c4ccccc4Cl)noc3C)cc2N)cc1 was read as RE007 growth inh inactive, Tb PYK inh inconclusive, Giardia FBPA inh inactive, FMDV inh inconclusive, HCMV inh inactive and Sm TGR inh inactive.
For C=CCc1cccc(/C=N/NC(=O)CCC(=O)Nc2ccc(F)cc2)c1O the results were RE007 growth inh inactive, Tb PYK inh inactive, Giardia FBPA inh inactive, FMDV inh inactive, HCMV inh -84.0 and Sm TGR inh inactive.
`O=C(OCc1cc(=O)n2nc(C3CC3)sc2n1)c1ccc(NC(=O)c2ccccc2Cl)cc1` gave Tb PYK inh inactive, FMDV inh 20µM, HCMV inh inactive and Sm TGR inh inactive.
Screening CCc1ccc(-c2nc(CN3CCCC(C(=O)N4CCN(c5cc(Cl)ccc5C)CC4)C3)c(C)o2)cc1 (centres undefined) returned Tb PYK inh inactive, FMDV inh inconclusive, HCMV inh -86.0 and Sm TGR inh inactive.
`COc1ccc(N2CCN(C(=O)CSc3nc4ccccc4nc3Cc3ccc(Cl)cc3)CC2)cc1` gave Tb PYK inh inactive, FMDV inh inactive, HCMV inh inactive and Sm TGR inh inactive.
`COCCCNC(=O)c1ccc(-n2c(-c3ccccc3)cc3c2CCCC3)cc1` gave Tb PYK inh inactive, FMDV inh inactive, HCMV inh inactive and Sm TGR inh inactive.
O=C1N/C(=C/c2cccs2)C(=O)N1Cc1ccccc1F was read as RE007 growth inh inactive, Tb PYK inh inactive, Giardia FBPA inh inactive, FMDV inh inactive, HCMV inh inactive and Sm TGR inh inactive.
Screening CCOc1ccccc1CNC(=O)c1ccc(NC(=O)N2CCSc3ncccc32)cc1 returned Tb PYK inh inactive[15.4 µM], FMDV inh inconclusive, HCMV inh active and Sm TGR inh inactive.
`O=C(CN1CCSc2ccccc21)N1CCN(c2cccc(Cl)c2)CC1` gave Tb PYK inh inactive, FMDV inh inactive, HCMV inh inactive and Sm TGR inh inactive.
`CCCCn1c(-c2csc3c2CCCC3)n[nH]c1=S` gave RE007 growth inh inactive, Tb PYK inh inconclusive, Giardia FBPA inh inactive, FMDV inh inactive, HCMV inh inactive and Sm TGR inh inactive.
CC(C)C[C@@H]1COc2cccc(N3CCCC3)c2S(=O)(=O)N1 was read as HCMV inh inactive.
CN(C(=O)COC(=O)c1ccc2c(c1)NC(=O)CS2)C1CCS(=O)(=O)C1 (centres undefined) was read as RE007 growth inh inactive, Tb PYK inh inactive, Giardia FBPA inh inactive, FMDV inh inactive, HCMV inh inactive and Sm TGR inh inactive.
`CCCCn1c(SCC(=O)NC(C)CC)nc2ccc(N3CCOCC3)cc2c1=O` (centres undefined) gave RE007 growth inh inactive, Tb PYK inh inactive, Giardia FBPA inh inconclusive, FMDV inh inactive, HCMV inh inactive and Sm TGR inh inconclusive.
